We go through one compound from the GenesisPotency data set.

The structures appear in SMILES notation. Out of some 370,000 compounds screened, about 1,100 (0.3%) were called active. Not shown: some 1% with an inconclusive outcome. Calls follow the shape of the dose curve; as a rule, active = well fitted activation curve with a large enough effect; inconclusive = small, poorly fitted or top-dose-only effect; inactive = flat fitted curve, though single readings scatter. Only a selection was taken, and actives are over-represented in it overall.

For the assay, the target named is T1, Relaxin receptor 1, Homo sapiens (UniProt Q9HBX9).
T1 sequence (whole entry): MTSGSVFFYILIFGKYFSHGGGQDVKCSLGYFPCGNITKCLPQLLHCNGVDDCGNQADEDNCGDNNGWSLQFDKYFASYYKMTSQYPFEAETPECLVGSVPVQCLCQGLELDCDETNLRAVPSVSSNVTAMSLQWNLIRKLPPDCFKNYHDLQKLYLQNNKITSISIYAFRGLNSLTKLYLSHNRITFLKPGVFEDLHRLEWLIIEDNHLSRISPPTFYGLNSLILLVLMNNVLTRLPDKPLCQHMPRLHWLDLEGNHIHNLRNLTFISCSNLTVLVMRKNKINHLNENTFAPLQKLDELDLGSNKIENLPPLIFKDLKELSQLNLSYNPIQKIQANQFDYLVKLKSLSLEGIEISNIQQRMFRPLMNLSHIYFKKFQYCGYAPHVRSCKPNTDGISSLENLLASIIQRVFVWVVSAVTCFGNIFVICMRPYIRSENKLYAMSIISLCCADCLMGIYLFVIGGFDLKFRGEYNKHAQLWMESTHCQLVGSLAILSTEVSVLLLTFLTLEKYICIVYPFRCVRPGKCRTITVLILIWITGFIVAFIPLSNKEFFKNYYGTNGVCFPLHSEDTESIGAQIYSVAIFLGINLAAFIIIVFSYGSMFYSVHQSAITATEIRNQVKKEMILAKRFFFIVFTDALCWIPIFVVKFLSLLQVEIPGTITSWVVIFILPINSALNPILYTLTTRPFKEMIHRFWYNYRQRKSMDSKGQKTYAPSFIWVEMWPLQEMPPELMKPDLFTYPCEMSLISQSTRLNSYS
The experiment in a line: qHTS Assay for Agonists of the Relaxin Receptor RXFP1.
Consider `CCCC[N+](CCCC)(CCCC)CCCC.Nc1ncnc2c1ncn2[C@@H]1O[C@H](COS(=O)(=O)[O-])[C@@H](O)[C@H]1O`, for which the compound was classed as active.
